Experimental findings from PubChem BioAssay (NCI) are described below.

Test in all cases: NCI-60 one-dose screen, 48 h (100 = growth as untreated, 0 = no growth, -100 = all killed)
Common to all, as to conditions: 10 µM unless noted

For experiment [1], the system named is NCI-H23 lung.
The test system of experiment [2] is NCI-H226 lung.
For experiment [3], the system named is NCI-H322M lung.
Experiment [4] has as its system HOP-62 NSCLC.
For experiment [5], the system named is NCI-H460 lung.
The test system of experiment [6] is HOP-92 NSCLC.
Experiment [7] deals with NCI-H522 lung.
The test system of experiment [8] is A549/ATCC NSCLC.
The subject of experiment [9] is 786-0 renal.
Experiment [10] concerns COLO 205 colon.
Experiment [11] deals with DU-145 prostate.
Experiment [12] deals with K-562 leukemia.
Experiment [13] relates to MALME-3M melanoma.
The test system of experiment [14] is MDA-MB-231 breast.
Experiment [15] deals with RXF 393 renal.
Experiment [16] deals with SF-268 CNS.
Experiment [17] relates to SF-295 CNS.
Experiment [18] relates to SF-539 CNS.
The subject of experiment [19] is UACC-257 melanoma.
The test system of experiment [20] is M14 melanoma.

The structures appear in SMILES notation. This is part of a sample that, as a whole, favours compounds with a hit. Of some 83,000 tested, about 20% had one in any assay.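 Growth was measured after 48 h exposure to one concentration of compound in 96-well plates. Values under 10 count as active.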 Values without a mark were called inactive. Calls of active or inactive are those of the source.

Regarding `CC1(C)C=CC[C@]2(C)[C@H]3CC[C@@H]4[C@H]5[C@H](C(=O)/C=C/c6cccnc6)CC[C@]5(CO)CC[C@@]4(C)[C@]3(C)CC[C@@H]12`, the growth in [1] is -60% (active); in experiment [2] it was -54.1% (active); in [3], 9.88% (active); in experiment [4] it was -81.3% (active); in experiment [5], -62.4% (active); in [6], -92.7% (active). Besides, the growth in experiment [7] is -73.7% (active); in experiment [8], -41.5% (active); in experiment [9], -59.8% (active); in experiment [10], -71.9% (active); in [11], -94.2% (active); in experiment [12], -29.3% (active). Further, the growth in experiment [13] was -85% (active); in [14], -77.6% (active); in experiment [15], -86.7% (active); in experiment [16], -57.6% (active); in experiment [17] it was -91.4% (active); in [18] it was -96.2% (active). For the same compound, the results for the growth in experiment [19] and in experiment [20] were -49.7% (active) and -74.4% (active), respectively.

`C=C(C)[C@@H]1CC[C@]2(C(=O)NNC(=O)c3cccnc3)CC[C@]3(C)[C@H](CC[C@@H]4[C@@]5(C)CCCNC(C)(C)[C@@H]5CC[C@]43C)[C@@H]12`: the growth in experiment [1] is 84.4%; in experiment [2], 83.2%; in [3], 101%; in experiment [4], 84.9%; in [5], 95.9%; in experiment [6], 50.5%. For the same compound, the growth in experiment [7] is 99.4%; in experiment [8] it was 71.6%; in experiment [9], 94.8%; in [10] it was 20.6%; in [11], 91.3%; in experiment [12], 1.18% (active). The growth in experiment [13] is 66.6%; in experiment [14], 87%; in [15], 79.7%; in experiment [16], 87%; in [17] it was 90.3%; in experiment [18], 81.3%. Besides, the growth in experiment [19] is 61.9%; in experiment [20] it was 63.8%.

For `COc1cnc2c(c1)C(=O)c1c-2n(CCCNC(C)C)c(=O)c2cc([N+](=O)[O-])ccc12`, the growth in experiment [1] is -67.8% (active); in [2], -58.8% (active); in experiment [3], -31.6% (active); in experiment [4], -53.2% (active); in experiment [5] it was -74.1% (active); in experiment [6], -80.1% (active). Also, the growth in experiment [7] is -56.6% (active); in [8], -65.5% (active); in [9], -88.2% (active); in [10] it was -74.3% (active); in [11], -58.4% (active); in [12], -14.4% (active). Moreover, the growth in [13] was -58.2% (active); in experiment [14], -60.5% (active); in experiment [15], -80.7% (active); in experiment [16] it was -61.2% (active); in experiment [17], -76.2% (active); in experiment [18], -63% (active). The growth in experiment [19] was -67% (active); in experiment [20], -76.8% (active).

As to `O=C(/C(=C(\C(=O)c1ccccc1)c1ccccc1)c1ccccc1)c1ccccc1`, the growth in [1] was 42%; in [2], 63.9%; in experiment [3], 76%; in [4] it was 80.3%; in experiment [5], 25.1%; in [6], 37.8%. The growth in experiment [7] is 43.3%; in experiment [8], 28.9%; in experiment [9], 69.9%; in experiment [10], 53.2%; in [11] it was 80.1%; in experiment [12] it was 14.1%. Moreover, the growth in [13] was 77.2%; in [14] it was 66.7%; in [15], 69.5%; in experiment [16], 56.2%; in experiment [17], 54.7%; in [18], 82.1%. For the same compound, the results for the growth in [19] and in [20] were 68.8% and 66.3%, respectively.

For `CC(C)(C)c1cc(-n2c(-c3ccc(Cl)cc3)nc3cc(C(=O)Nc4ccc(Cl)cc4)ccc32)n[nH]1`, the growth in [1] is 32.8%; in experiment [2] it was 73.9%; in experiment [3], 82%; in experiment [4], 83.6%; in experiment [5], 39.6%; in experiment [6] it was 38.1%. Further, the growth in experiment [7] is 56.9%; in [8], 51.1%; in [9], 67.4%; in experiment [10] it was 51.8%; in experiment [11], 79.8%; in experiment [12], 41.2%. Moreover, the growth in experiment [13] was 75.4%; in [14], 79.8%; in experiment [15], 65.7%; in experiment [16], 69.7%; in experiment [17], -2.36% (active); in [18], 82.9%. Further, the growth is 81.1% in experiment [19] and 62.7% in experiment [20].

For the compound `Cc1ccc(Cc2cnc(NC(=O)/C=C/c3cccc(C)c3)s2)cc1`, the growth in experiment [1] is 13.3%; in [2], 36.8%; in experiment [3] it was 46.1%; in [4] it was 18.5%; in experiment [5] it was 1.93% (active); in experiment [6], 70.4%. Further, the growth in experiment [7] was 18.6%; in experiment [8] it was 16.1%; in experiment [9], 17.8%; in experiment [10] it was -4.26% (active); in experiment [11], 16.2%; in [12] it was 13.7%. Besides, the growth in [13] is 31.4%; in experiment [14], 3.61% (active); in [15], -0.16% (active); in experiment [16], 44.7%; in experiment [17], -13.6% (active); in [18] it was -30.1% (active). Besides, the growth was 67.7% in [19] and -12.4% (active) in experiment [20].

Consider `COc1ccc2c(c1)c(-c1nc(-c3c[nH]c4ncccc34)cs1)cn2CCNC(=O)OC(C)(C)C`, for which the growth is 70.6% in experiment [1]; 72% in experiment [2]; 82.6% in experiment [3]; 64.1% in experiment [4]; 82.2% in experiment [5]; 54.9% in experiment [6]. In addition, the growth was 61% in [7]; 72.6% in [8]; 73.6% in experiment [9]; 84.6% in [10]; 89.3% in [11]; 62.4% in experiment [12]. Besides, the growth was 103% in experiment [13]; 53.2% in experiment [14]; 83.1% in experiment [15]; 83.5% in experiment [16]; 85.1% in experiment [17]; 66.5% in [18]. Besides, the growth in experiment [19] is 98.5%; in experiment [20] it was 69.3%.
